Screens: PubChem BioAssay, National Center for Advancing Translational Sciences (NCATS)
An excerpt weighted towards active compounds, which were near 8% of everything screened.
HT1080 IDH1KD tx – qHTS for induction of synthetic lethality in tumor cells producing 2HG: qHTS for the HT-1080-IDH1KD cell line. HT-1080 IDH1 knockdown viability, ATP luminescence, 48 h. Potency, µM (series often up to 46.1 µM), for the others: top-dose activity, negative = toxicity, most hits filed as cytotoxic. 360,000 tested, 2% active. AID 686971, 2013;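 also: 0% = DMSO wells and -100% = cell-free medium wells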
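HT-1080-IDH1KD cells (IDH1 knocked down), 750/well in RPMI with 5% FBS, treated with compound 48 h at 37 degrees C. Viability by CellTiter-Glo luminescence, normalised to DMSO and no-cell wells; concentration-response curves classed.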
KB-V1 cytotox – qHTS assay for MDR1-selective chemotherapeutics: Primary screen using the drug-selected MDR subline cells KB-V1; KB-V1 MDR cells viability, CellTiter-Glo, 72 h; Potency, µM (doses to about 46.1 µM), actives largely listed as cytotoxic; 400,000 tested, 3.4% active; also: % is scaled to controls: 0 for no effect and ±100 for the full control effect; nearly all actives have a fitted effect of over 60% in size
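KB-V1 MDR subline cells in DMEM (phenol-red free, 10% FBS) exposed to compounds in qHTS concentration series for 72 h at 37 degrees C. Viability read by CellTiter-Glo luminescence; concentration-effect curves fitted after normalization and correction.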
SW480 rereplic – A quantitative high throughput screen for small molecules that induce DNA re-replication in SW480 colon adenocarcinoma cells | SW480 DNA re-replication, Hoechst DNA content imaging, 48 h | Potency, µM (titrated, usually from 46.1 µM), for inactives: at the highest dose re-replication activation, hits mostly activators | 340,000 tested, 1.8% active; also: % of control where 0% means no effect; nearly all actives have a fitted effect of over 55% in size
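Cells (250 per well) received 23 nL compound or DMSO by pin tool and were kept 48 hr at 37 C, 5% CO2. Nuclei were then stained with Hoechst for 40 min and scanned for DNA content.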
MCF10A rereplic – A quantitative high throughput screen for small molecules that induce DNA re-replication in MCF 10a normal breast cells; MCF 10A DNA re-replication, Hoechst nuclear intensity, 48 h; Potency, µM (top dose mostly 46.1 µM), without a hit: top-dose activity, positive = re-replication, actives largely listed as activators; 350,000 tested, 2.9% active; AID 624296, 2012; also: % of control where 0% means no effect; nearly all actives have a fitted effect of over 50% in size
HT1080NT lethal – qHTS for induction of synthetic lethality in tumor cells producing 2HG: qHTS for the HT-1080-NT fibrosarcoma cell line. HT-1080-NT fibrosarcoma viability, CellTiter-Glo ATP luminescence, 48 h. 360,000 tested, 1.6% active. Potency, µM (titrated, usually from 46.1 µM), for inactives: at the top dose activity, negative = less viability, most hits filed as cytotoxic. AID 686970, 2013;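 also: NT is the 2HG producing partner of a matched IDH1 knockdown line; 0% = DMSO-treated cells and -100% = media-only wells without cells; nearly all actives have a fitted effect of over 55% in size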
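Toxicity toward the 2HG-producing NT line was scored as %Activity, normalised to DMSO and no-cell wells, from CellTiter-Glo luminescence after 48 hours' treatment.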
KB-3-1 cytotox – qHTS assay for MDR1-selective chemotherapeutics: Primary screen using the parental adenocarcinoma cell KB-3-1; KB-3-1 viability, CellTiter-Glo ATP luminescence, 72 h; Potency, µM (doses to about 46.1 µM), usual class: cytotoxic; 400,000 tested, 1.4% active; also: % is scaled to controls: 0 for no effect and ±100 for the full control effect; nearly all actives have a fitted effect of over 60% in size
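Luminescent ATP read-out (CellTiter-Glo) measures survival of drug-naive KB-3-1 cells after 72 h compound exposure at 37 °C. Titration series was screened from lowest to highest concentration, with DMSO vehicle plates as background controls.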
* marks the source's active call; other numbers are inactive results; [ ] = another dose, or the depositor's remark. Calls follow the shape of the dose curve; as a rule, active = well fitted curve in the direction sought with a large enough effect; inconclusive = small, poorly fitted or top-dose-only effect, or another doubt; inactive = no such curve, though single readings can be large; an effect the other way counts as inactive or inconclusive. Potency is read from the fitted curve at half-maximal effect.

Cn1cc(C(=O)c2ccc(Cl)cc2Cl)cc1C(=O)N/N=C(\N)COc1ccc(Cl)cc1 was read as HT1080 IDH1KD tx 16µM*, KB-V1 cytotox inconclusive, SW480 rereplic inconclusive, MCF10A rereplic 9%, HT1080NT lethal inconclusive and KB-3-1 cytotox inconclusive.
COc1ccc(OC)c(NC(=O)C2CCN(S(=O)(=O)c3c(C)noc3/C=C/c3ccc(C)cc3)CC2)c1 was read as KB-V1 cytotox inactive and KB-3-1 cytotox inactive.
Screening CC1CCN(C(=O)/C(=C/c2ccccc2Cl)c2ccccc2)CC1 returned HT1080 IDH1KD tx inconclusive, KB-V1 cytotox inactive, SW480 rereplic -1%, MCF10A rereplic 16µM*, HT1080NT lethal inconclusive and KB-3-1 cytotox inactive.
Screening Cc1nc(-c2ccc3c(c2)CCC(=O)N3)cs1 returned HT1080 IDH1KD tx -11%, KB-V1 cytotox 1.3µM*, SW480 rereplic -119%, MCF10A rereplic -1%, HT1080NT lethal 3% and KB-3-1 cytotox inconclusive.
`O=[N+]([O-])c1cccc(/C=N\N=C2c3ccccc3-c3ccccc32)c1O` gave HT1080 IDH1KD tx 6%, KB-V1 cytotox 18µM*, SW480 rereplic 141%, MCF10A rereplic -36%, HT1080NT lethal 3% and KB-3-1 cytotox inconclusive.
`C/C1=C\CCC2C(/C=C(\C)CC1)OC(=O)C2CN1CCCCC1` (stereo not drawn) gave HT1080 IDH1KD tx 21µM*, KB-V1 cytotox inconclusive, SW480 rereplic 21µM*, MCF10A rereplic inconclusive, HT1080NT lethal inconclusive and KB-3-1 cytotox inactive.
Screening COc1cccc(Nc2ncnc3c2cnn3-c2cccc(C)c2)c1 returned HT1080 IDH1KD tx -15%, KB-V1 cytotox 21µM*, SW480 rereplic 1%, MCF10A rereplic inconclusive, HT1080NT lethal -2% and KB-3-1 cytotox inactive.
Cc1nn(Cc2ccccc2)c(C)c1NC(=O)c1cc(-c2cccs2)on1 was read as HT1080 IDH1KD tx inconclusive, KB-V1 cytotox 4.1µM*, SW480 rereplic 2%, MCF10A rereplic inconclusive, HT1080NT lethal -2% and KB-3-1 cytotox inactive.
CC(NC(=O)c1cccc(OC2CCN(C(=O)C3CC3)CC2)c1)c1ccc(F)cc1 (stereo not drawn) was read as HT1080 IDH1KD tx -1%, SW480 rereplic 9%, MCF10A rereplic 3% and HT1080NT lethal 1%.
For COc1cccc(NC(=O)CSc2nc(=O)n(Cc3cccnc3)c3c2CCC3)c1 the results were KB-V1 cytotox inactive and KB-3-1 cytotox inactive.
Cc1ccc(NC(=O)CCC(=O)N/N=C/c2cccs2)cc1 was read as HT1080 IDH1KD tx 0%, KB-V1 cytotox inactive, SW480 rereplic 9.2µM*, MCF10A rereplic 2%, HT1080NT lethal 2% and KB-3-1 cytotox inactive.
CCc1ccc(C2CC(=O)Nc3c2c(=O)n(C)c2ncnn32)cc1 (stereo not drawn) was read as KB-V1 cytotox inconclusive and KB-3-1 cytotox inactive.
For COc1ccc(NCC(=O)n2c(C)c(C)c3ccccc32)cc1 the results were HT1080 IDH1KD tx inconclusive, KB-V1 cytotox inconclusive, SW480 rereplic inconclusive, MCF10A rereplic 18µM*, HT1080NT lethal inconclusive and KB-3-1 cytotox 12µM*.
Screening CN1CCN(CC(=O)N2CCn3c4c(c5cc(C6CCCCC6)ccc53)CCCC42)CC1 (stereo not drawn) returned HT1080 IDH1KD tx 23µM*, KB-V1 cytotox inactive, SW480 rereplic 24%, MCF10A rereplic inconclusive, HT1080NT lethal inconclusive and KB-3-1 cytotox inconclusive.
Screening Cc1cc(NC(=O)c2ccc([N+](=O)[O-])o2)ccc1NC(=O)c1ccco1 returned HT1080 IDH1KD tx 5.8µM*, KB-V1 cytotox inconclusive, SW480 rereplic 2.3µM*, MCF10A rereplic inconclusive, HT1080NT lethal 5.2µM* and KB-3-1 cytotox 5.2µM*.
Screening CCc1ccccc1NNC(=O)c1sccc1Cl returned HT1080 IDH1KD tx -14% and HT1080NT lethal 6%.
Screening COc1cc(NC(=O)CSc2nc3ccccc3n2-c2ccccc2)c(C)cc1[N+](=O)[O-] returned HT1080 IDH1KD tx -5%, KB-V1 cytotox 8.2µM*, SW480 rereplic -5%, MCF10A rereplic inconclusive, HT1080NT lethal 0% and KB-3-1 cytotox inactive.
`CC1CC(C)CN(C(=O)Cn2c(SCC(=O)N3CCc4ccccc4C3)nc3ccccc32)C1` (stereo not drawn) gave HT1080 IDH1KD tx -8%, KB-V1 cytotox inactive, SW480 rereplic 3%, MCF10A rereplic 12%, HT1080NT lethal -23% and KB-3-1 cytotox inactive.
Screening Nc1nn(-c2ccccc2)c(N)c1N=Nc1ccccc1 returned HT1080 IDH1KD tx 16µM*, KB-V1 cytotox 5.8µM*, SW480 rereplic 5.2µM*, MCF10A rereplic 5.8µM*, HT1080NT lethal inconclusive and KB-3-1 cytotox inconclusive.
For CC1=NN(c2ccccc2)C(=O)/C1=C/C=C/c1ccccc1 the results were HT1080 IDH1KD tx 9.2µM*, KB-V1 cytotox inconclusive, SW480 rereplic 7.3µM*, MCF10A rereplic 9.2µM*, HT1080NT lethal 3.3µM* and KB-3-1 cytotox inconclusive.
`Cn1c(SCc2cccc([N+](=O)[O-])c2)nc2c(c1=O)SCC2` gave HT1080 IDH1KD tx inconclusive, KB-V1 cytotox 4.1µM*, SW480 rereplic -1%, MCF10A rereplic 0%, HT1080NT lethal -21% and KB-3-1 cytotox inconclusive.
`CC(C)CCNS(=O)(=O)c1ccc(N2CCCCS2(=O)=O)cc1` gave KB-V1 cytotox inactive and KB-3-1 cytotox inconclusive.
